# Results: paper PMC5540273 (PLoS ONE, 2017)
# Several values for one entry are separate records, joined by “and”; a condition that tells them apart may be missing. Identical values can stand only once. Like-named read-outs stand apart in the source and are kept apart here.
# Tests used:
# [1] = system: BLK; settings: concentration: 1 μM, replicates: in singlicate, n = 1
# [2] = system: BMPR1A; settings: concentration: 1 μM, replicates: in singlicate, n = 1
# [3] = system: BMPR1B; settings: concentration: 1 μM, replicates: in singlicate; n = 1
# [4] = system: BMPR2; settings: concentration: 1 μM, replicates: in singlicate, n = 1
# [5] = system: BMX; settings: concentration: 1 μM, replicates: in singlicate, n = 1
# [6] = system: BRAF; settings: concentration: 1 μM, replicates: in singlicate, n = 1
# [7] = system: T1, BRK; settings: concentration: 1 μM, replicates: in singlicate, n = 1
# T1 construct: gene PTK6
# [8] = system: BRSK1; settings: concentration: 1 μM, replicates: in singlicate, n = 1
# [9] = system: BRSK2; settings: concentration: 1 μM, replicates: in singlicate, n = 1
# [10] = system: BTK; settings: concentration: 1 μM, replicates: in singlicate, n = 1
# [11] = system: BUB1; settings: concentration: 1 μM, replicates: in singlicate, n = 1
# [12] = system: CAMK1B; settings: concentration: 1 μM, replicates: in singlicate, n = 1
# [13] = system: CAMK1D; settings: concentration: 1 μM, replicates: in singlicate, n = 1
# [14] = system: CAMK1G; settings: concentration: 1 μM, replicates: in singlicate; n = 1
# [15] = system: CAMK1; settings: concentration: 1 μM, replicates: in singlicate, n = 1
# [16] = system: CAMK2A; settings: concentration: 1 μM, replicates: in singlicate; n = 1
# [17] = system: CAMK2B; settings: concentration: 1 μM, replicates: in singlicate; n = 1
# [18] = system: CAMK2D; settings: concentration: 1 μM, replicates: in singlicate, n = 1
# [19] = system: CAMK2G; settings: concentration: 1 μM, replicates: in singlicate, n = 1
# [20] = system: CAMK4; settings: concentration: 1 μM, replicates: in singlicate; n = 1
# 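Note: KINOMEscan kinase panel screen.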
structure (smiles),measurement,setting,value
Cn1ccc2ncnc(Oc3ccc(NC(=O)Nc4ccncc4)c(Cl)c3)c21,%Inh,[1],0%
same,%Inh,[2],1%
same,%Inh,[3],0%
same,%Inh,[4],20%
same,%Inh,[5],0%
same,%Inh,[6],0%
same,%Inh,[7],0%
same,%Inh,[8],0%
same,%Inh,[9],0%
same,%Inh,[10],0%
same,%Inh,[11],11%
same,%Inh,[12],0%
same,%Inh,[13],0%
same,%Inh,[14],0%
same,%Inh,[15],0%
same,%Inh,[16],0%
same,%Inh,[17],0%
same,%Inh,[18],0%
same,%Inh,[19],0%
same,%Inh,[20],7%
NS(=O)(=O)c1cccc(-c2ccc3ncc(N4CCOCC4)nc3c2)c1 [GSK1535721],%Inh,[1],0%
same,%Inh,[2],0%
same,%Inh,[3],7%
same,%Inh,[4],2%
same,%Inh,[5],30%
same,%Inh,[6],0%
same,%Inh,[7],13%
same,%Inh,[8],0%
same,%Inh,[9],0%
same,%Inh,[10],1%
same,%Inh,[11],0%
same,%Inh,[12],7%
same,%Inh,[13],18%
same,%Inh,[14],15%
same,%Inh,[15],12%
same,%Inh,[16],0%
same,%Inh,[17],2%
same,%Inh,[18],21%
same,%Inh,[19],17%
same,%Inh,[20],0%
CCn1cnc2c(N)ncnc21 [GW345098],%Inh,[1],12%
same,%Inh,[2],24%
same,%Inh,[3],15%
same,%Inh,[4],35%
same,%Inh,[5],41%
same,%Inh,[6],0%
same,%Inh,[7],8%
same,%Inh,[8],5%
same,%Inh,[9],0%
same,%Inh,[10],0%
same,%Inh,[11],3%
same,%Inh,[12],0%
same,%Inh,[13],10%
same,%Inh,[14],0%
same,%Inh,[15],9%
same,%Inh,[16],6%
same,%Inh,[17],8%
same,%Inh,[18],0%
same,%Inh,[19],0%
same,%Inh,[20],1%
CC(C)(C)n1cnc2c(N)ncnc21 [SKF-97359],%Inh,[1],0%
same,%Inh,[2],0%
same,%Inh,[3],0%
same,%Inh,[4],36%
same,%Inh,[5],0%
same,%Inh,[6],0%
same,%Inh,[7],0%
same,%Inh,[8],0%
same,%Inh,[9],3%
same,%Inh,[10],19%
same,%Inh,[11],52%
same,%Inh,[12],63%
same,%Inh,[13],1%
same,%Inh,[14],0%
same,%Inh,[15],0%
same,%Inh,[16],0%
same,%Inh,[17],0%
same,%Inh,[18],0%
same,%Inh,[19],0%
same,%Inh,[20],0%
O=c1cc(N2CCOCC2)nc2n(Cc3cccc(C(F)(F)F)c3)ccn12 [GSK2297543],%Inh,[1],16%
same,%Inh,[2],0%
same,%Inh,[3],0%
same,%Inh,[4],0%
same,%Inh,[5],20%
same,%Inh,[6],0%
same,%Inh,[7],2%
same,%Inh,[8],0%
same,%Inh,[9],7%
same,%Inh,[10],0%
same,%Inh,[11],13%
same,%Inh,[12],36%
same,%Inh,[13],6%
same,%Inh,[14],0%
same,%Inh,[15],4%
same,%Inh,[16],0%
same,%Inh,[17],0%
same,%Inh,[18],0%
same,%Inh,[19],4%
same,%Inh,[20],0%
CC(C)(CN)c1nc(-c2ccc(Cl)c(O)c2)c(-c2ccncc2)[nH]1.O=C(O)C(F)(F)F [SB-477794],%Inh,[1]; 1 µM,98.2% and 98%
same,%Inh,[2]; 1 µM,37% and 47%
same,%Inh,[3],99.9%
same,%Inh,[4]; 1 µM,32% and 33%
same,%Inh,[5]; 1 µM,0% and 40%
same,%Inh,[6]; 1 µM,97.8% and 98.5%
same,%Inh,[7]; 1 µM,99.7% and 99.6%
same,%Inh,[8]; 1 µM,0% and 20%
same,%Inh,[9]; 1 µM,0% and 22%
same,%Inh,[10]; 1 µM,43% and 71%
same,%Inh,[11]; 1 µM,100% and 98.2%
same,%Inh,[12]; 1 µM,24% and 3%
same,%Inh,[13]; 1 µM,10% and 9%
same,%Inh,[14],0%
same,%Inh,[15]; 1 µM,19% and 13%
same,%Inh,[16],0%
same,%Inh,[17],0%
same,%Inh,[18]; 1 µM,11% and 0%
same,%Inh,[19]; 1 µM,0% and 17%
same,%Inh,[20],0%
COc1ccc(COc2cc(-n3cnc4ccccc43)sc2C(N)=O)cc1 [GSK1024304],%Inh,[1],37%
same,%Inh,[2],0%
same,%Inh,[3],0%
same,%Inh,[4],0%
same,%Inh,[5],0%
same,%Inh,[6],0%
same,%Inh,[7],3%
same,%Inh,[8],0%
same,%Inh,[9],5%
same,%Inh,[10],0%
same,%Inh,[11],9%
same,%Inh,[12],0%
same,%Inh,[13],6%
same,%Inh,[14],8%
same,%Inh,[15],7%
same,%Inh,[16],0%
same,%Inh,[17],0%
same,%Inh,[18],0%
same,%Inh,[19],23%
same,%Inh,[20],0%
Cc1cn2c(=O)cc(N3CCOCC3)nc2n1Cc1cccc(Cl)c1Cl [GSK2334006],%Inh,[1],37%
same,%Inh,[2],19%
same,%Inh,[3],0%
same,%Inh,[4],0%
same,%Inh,[5],10%
same,%Inh,[6],15%
same,%Inh,[7],5%
same,%Inh,[8],14%
same,%Inh,[9],0%
same,%Inh,[10],0%
same,%Inh,[11],4%
same,%Inh,[12],40%
same,%Inh,[13],14%
same,%Inh,[14],30%
same,%Inh,[15],12%
same,%Inh,[16],0%
same,%Inh,[17],0%
same,%Inh,[18],10%
same,%Inh,[19],32%
same,%Inh,[20],0%
Fc1ccc(-c2ncn(CCCN3CCOCC3)c2-c2cccnc2)cc1 [SB-211743],%Inh,[1],16%
same,%Inh,[2],0%
same,%Inh,[3],0%
same,%Inh,[4],16%
same,%Inh,[5],0%
same,%Inh,[6],2%
same,%Inh,[7],0%
same,%Inh,[8],0%
same,%Inh,[9],4%
same,%Inh,[10],0%
same,%Inh,[11],4%
same,%Inh,[12],0%
same,%Inh,[13],0%
same,%Inh,[14],0%
same,%Inh,[15],0%
same,%Inh,[16],0%
same,%Inh,[17],0%
same,%Inh,[18],0%
same,%Inh,[19],0%
same,%Inh,[20],14%
COc1cc(Nc2nccc(N3CCC(NC(=O)c4cccc(NC(C)=O)c4)C3)n2)cc(OC)c1OC (centres unmarked) [GSK1379754],%Inh,[1],34%
same,%Inh,[2],0%
same,%Inh,[3],0%
same,%Inh,[4],0%
same,%Inh,[5],18%
same,%Inh,[6],3%
same,%Inh,[7],19%
same,%Inh,[8],26%
same,%Inh,[9],0%
same,%Inh,[10],0%
same,%Inh,[11],0%
same,%Inh,[12],7%
same,%Inh,[13],27%
same,%Inh,[14],6%
same,%Inh,[15],40%
same,%Inh,[16],0%
same,%Inh,[17],0%
same,%Inh,[18],0%
same,%Inh,[19],21%
same,%Inh,[20],0%
